Hits are enriched below; roughly 1.2% of the tested compounds scored in any of these assays.
AF4-AF9 inh: inhibitors of AF4 peptide binding to AF9, primary screen, biochemical, AlphaScreen, biotin-AF4 peptide, FLAG-AF9, single point; Protein AF-9 (Homo sapiens), P42568; inhibition, % at 10 µM; actives 0.47% (n = 350,000); AID 651704, 2012;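 active = every replicate reaching a set inhibition limit, whatever the replicate mean, cut at about 25% in these data; inconclusive = mean inhibition reaches that limit but some replicates miss it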;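 also: 0% = plate neutral control median and 100% = total signal loss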
N-glyco inh: increase of ERlucT glycosylation luciferase signal, primary screen, N-linked glycosylation inhibitor project, D54 ERlucT cells, luminescence, set 2; D54 ERlucT glycosylation luciferase reporter, 24 h; percent of 100 nM tunicamycin response; reporter increase, % at 12.5 µM; actives 0.23% (n = 360,000); AID 588692, 2011;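 active = mean luciferase reporter signal, scaled so untreated is 0 and the glycosylation-blocking control 100, at or above a set limit in every replicate; inconclusive = mean reaches the limit but not every replicate does; inactive = mean below the limit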;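 also: luciferase carries N-glycosylation sites so blocking glycosylation raises the light; 0% = median of neutral control wells and 100% = median of 100 nM tunicamycin wells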
RAD52 anneal inh: RAD52 DNA annealing inhibitors, primary screen, biochemical, FRET, single point, set 2. DNA repair protein RAD52 homolog (Homo sapiens), P43351. recombinant RAD52 DNA annealing, FRET fluorescence. inhibition, % at 18.7 µM. actives 0.46% (n = 360,000);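 active = every replicate showing at least 50% inhibition; inconclusive = mean inhibition at least 50% but not in every replicate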
Target sequence (P43351 whole entry, looked up): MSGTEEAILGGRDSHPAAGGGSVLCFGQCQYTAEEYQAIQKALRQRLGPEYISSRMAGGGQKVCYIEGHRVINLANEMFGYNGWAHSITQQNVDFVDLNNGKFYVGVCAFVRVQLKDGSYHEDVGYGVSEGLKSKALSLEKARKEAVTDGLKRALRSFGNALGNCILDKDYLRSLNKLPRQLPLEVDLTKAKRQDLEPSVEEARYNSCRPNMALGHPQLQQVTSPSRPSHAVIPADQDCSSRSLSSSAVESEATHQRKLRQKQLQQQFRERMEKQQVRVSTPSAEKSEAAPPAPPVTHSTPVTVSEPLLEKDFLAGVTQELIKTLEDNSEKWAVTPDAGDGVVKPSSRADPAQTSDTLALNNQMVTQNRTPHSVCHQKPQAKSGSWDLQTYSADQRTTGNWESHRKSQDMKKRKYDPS
RAD54 branch: inhibitors of human RAD54 branch migration, primary screen, biochemical, fluorescence, single point. RAD54 Holliday junction branch migration, FAM/BHQ fluorescence. actives 0.14% (n = 360,000). DNA repair and recombination protein RAD54-like (Homo sapiens), Q92698. AID 602329, 2012. inhibition, % at 10.4 µM;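 active = mean normalized replicate activity at least 40 and at least half of replicates scoring 40 or more; inconclusive = only one of the two criteria met; inactive = mean below 40 and under half of replicates reaching 40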;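 also: 0% = median of neutral control wells and 100% = median of positive control wells; inhibitors cause a drop in the FAM fluorescence signal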
Casp6 inh: human caspase-6 inhibitors, primary screen, biochemical, VEID-R110 fluorescence, single point, set 2. P55212. purified caspase-6, Z-VEID-R110 cleavage fluorescence. inhibition, % at 12.5 µM. actives 0.53% (n = 350,000). AID 686996, 2013;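 active = mean inhibition across replicates at least about 35%, with every replicate also reaching that limit, limit read from the data; inconclusive = only one of the two criteria met; inactive = neither criterion met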;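 also: 0% = median of neutral control wells and 100% = no fluorescence left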
Target sequence (P55212 24-179 limits assumed): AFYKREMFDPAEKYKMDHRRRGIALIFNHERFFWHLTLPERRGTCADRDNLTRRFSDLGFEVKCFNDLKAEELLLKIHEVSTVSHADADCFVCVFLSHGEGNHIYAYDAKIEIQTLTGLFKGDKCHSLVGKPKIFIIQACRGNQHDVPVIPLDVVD
Target sequence (P55212 194-293 limits assumed): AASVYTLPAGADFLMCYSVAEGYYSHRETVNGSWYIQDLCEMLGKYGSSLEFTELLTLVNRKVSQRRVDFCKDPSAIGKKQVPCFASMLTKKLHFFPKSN
Rad54 DNA ctr: DNA binding of candidate compounds, dose response, artefact control for RAD54 inhibitor project, biochemical, fluorescence polarization, cherry-pick; AID 651673, 2012; Acridine orange-DNA displacement, 20 min; actives 8% (n = 460); AC50, µM (doses to about 35 µM), without a hit: top-dose activity change, negative = DNA binding; shares compounds with RAD54 branch;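 active = signal drop giving an AC50 within twice the top valid tested concentration of each sample, actives reach about 35 µM in these data; inactive = activity opposite to expected, plus the rest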;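 also: polarization loss reports compound binding to salmon sperm DNA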
RAD52 DNA ctr: DNA-binding compounds via dye displacement, dose response, artefact control for RAD52 inhibitor project, biochemical, fluorescence polarization, cherry-pick; shares compounds with RAD52 anneal inh; Salmon sperm DNA/acridine orange FP displacement; AC50, µM; actives 8% (n = 1,000); AID 652128, 2013;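 active = fitted half-maximal concentration for signal loss at or below twice the highest dose tested, in every separate run, actives reach about 64 µM in these data; inconclusive = runs disagree, or flat partial signal loss, or poor fit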
Starred values were filed as active, the others as inactive; i = inactive; ? = inconclusive; . = not tested or not shown.

SMILES | AF4-AF9 inh | N-glyco inh | RAD52 anneal inh | RAD54 branch | Casp6 inh | Rad54 DNA ctr | RAD52 DNA ctr
CC(C)NC1CCC(Nc2ccnc3cc(Cl)ccc23)CC1 (centres undefined) | -5 | 0 | -20 | ? | -14 | -19% | .
CCCCN(CC)CCCNC(=O)c1cc2c(-c3ccc(OC)c(OC)c3)nn(C)c2s1 | 5 | 2 | 94* | 91* | -17 | -12% | i
CC=Cc1ccc2n(c1=O)C[C@H]1[C@H](CO)[C@@H](C(=O)OC)N(C(C)=O)[C@@H]21 (mixture of isomers) | 0 | . | -3 | -4 | -2 | . | .
O=C(Nc1nc(-c2ccco2)c(-c2ccco2)s1)c1ccc(F)cc1F | 5 | 2 | -10 | 1 | 4 | . | .
CCOC(=O)/C(C#N)=C/c1cccn1-c1ccc(Cl)cc1 | -3 | -5 | -19 | -1 | -2 | . | .
CN(C)CCCN(C(=O)CCOc1ccccc1)c1nc2ccc(F)cc2s1 | 5 | -17 | 89* | 65* | -26 | -16% | i
Cc1cccn2c(=O)c3cc(C(=O)NC4CCCC4)c(=N)n(CCCN4CCOCC4)c3nc12 | -12 | 3 | 68* | 77* | 3 | 5% | i
COc1cccc2sc3cc(NCCCN4CCOCC4)ccc3c(=O)c12 | . | 6 | 62* | 78* | 0 | 3% | i
O=C(N/N=C/c1ccc([N+](=O)[O-])o1)C(=O)Nc1ccc(C(=O)O)cc1 | -3 | 1 | 0 | -5 | 7 | . | .
Cc1ccc(OCC(=O)Nc2cccc(-c3nnc(-c4ccccc4)o3)c2)c(C)c1 | . | -1 | . | ? | . | 7% | .
CO[C@@H]1CN(C)C(=O)c2ccc(NC(=O)Nc3cccc(F)c3)cc2OC[C@@H](C)N(C(=O)Nc2c(C)noc2C)C[C@@H]1C | -20 | . | 7 | . | 0 | . | .
CCN(CC)CCCNC(=O)c1cc2c(-c3cccc(OC)c3)nn(C)c2s1 | 4 | 17 | 92* | 73* | -5 | i | i
N=c1c(C(=O)NCCN2CCOCC2)cc2c(=O)n3ccccc3nc2n1CCc1ccccc1 | -1 | 8 | 57* | 63* | -6 | -9% | i
Cc1cccn2c(=O)c3cc(C(=O)NCCN4CCOCC4)c(=N)n(CCN4CCOCC4)c3nc12 | 5 | 5 | 69* | 51* | 0 | 3% | i
COc1cccc(CNC(=O)C[C@@H]2C=C[C@H](NC(=O)C3CCC3)[C@@H](CO)O2)c1 | -6 | . | 1 | . | . | . | .
Nc1ccc(Oc2ccc3nc(-c4ccccc4)c(-c4ccccc4)nc3c2)cc1 | . | -2 | . | 0 | . | . | .
CC1CN(c2cc(=O)n(-c3ccccc3)c(=O)[nH]2)CC(C)O1 (centres undefined) | -2 | 1 | -14 | 8 | -1 | . | .
COc1ccc(-c2cnc3c(NC(C)=O)cc(-c4cccc(C(=O)NCCN(C)C)c4)cn23)cc1OC | 17 | -8 | 101* | 76* | -115 | 1% | i
COc1cccc(C(=O)N2C[C@H]3[C@@H](c4ccccc42)[C@H](CO)N3C(=O)c2ccc(F)cc2)c1 | -3 | . | -5 | 2 | 3 | . | .
O=C(Nc1ccccc1)N1CC(=O)N2[C@H](CO)[C@H](c3ccc(C#CC4CCCC4)cc3)[C@H]2C1 | 3 | . | 8 | . | 0 | . | .
COc1cccc(-c2cnc3c(NC(C)=O)cc(-c4cccc(C(=O)NCCN(C)C)c4)cn23)c1 | ? | -4 | 100* | 78* | -90 | 0% | i
c1ccc2c(c1)[nH]c1c(N3CCN(C4CCCCC4)CC3)ncnc12 | . | 2 | . | ? | . | 4% | .
CCN1CCN(c2cc(C)c3cc(NC(=S)N4CCCC(C)C4)ccc3n2)CC1 (centres undefined) | 15 | -7 | 52* | 63* | -40 | 1% | i
COc1ccc(OC)c(Nc2nc(NCCCN(C)C)nc(N)c2[N+](=O)[O-])c1 | 11 | 3 | 95* | 74* | -16 | -21% | i
CCCN1[C@@H]2c3ccc(C4=CCCCC4)c(=O)n3C[C@@H]2[C@@H](CO)[C@@H]1C(=O)NC1Cc2ccccc2C1 | 9 | . | -19 | -1 | 2 | . | .
SMILES | AF4-AF9 inh | N-glyco inh | RAD52 anneal inh | RAD54 branch | Casp6 inh | Rad54 DNA ctr | RAD52 DNA ctr
C[C@@H]1CCCCO[C@@H](CN(C)Cc2ccc3c(c2)OCO3)[C@@H](C)CN([C@H](C)CO)C(=O)c2cc(NC(=O)CCCCCC(=O)Nc3ccccc3N)ccc2O1 | 1 | . | -2 | . | -1 | . | .
CN1CCC[C@H]1CCNc1ccc2c(=O)c3ccccc3n(C)c2c1 | -9 | 8 | 50* | 90* | -34 | -10% | i
COc1cccc2c(=O)n(CC(=O)Nc3ccc(F)cc3F)ccc12 | 3 | 0 | -82 | -6 | -1 | . | .
CCN1C(=O)CCN(C2CCCC2)c2nc(Nc3ccc(C(=O)NC4CCN(C)CC4)cc3OC)ncc21 | 6 | 55* | 63* | ? | -10 | 3% | i
CCN(CC)CCSc1nnc2c3cc(C)ccc3n(Cc3ccccc3)c2n1 | 6 | -6 | 35 | ? | 0 | 2% | .
CCN1CCN(c2cc(C)c3cc(NC(=S)N4CC(C)CC(C)C4)ccc3n2)CC1 (centres undefined) | 7 | -6 | 52* | ? | -43 | -9% | i
CNC[C@@H]1Oc2ccc(NC(=O)CCCN(C)C)cc2CC(=O)N([C@@H](C)CO)C[C@H]1C | -4 | . | -22 | . | -2 | . | .
Cn1c2ccccc2c(=O)c2cc(NCCCN3CCOCC3)ccc21 | -26 | 19 | 70* | 116* | -5 | 2% | i
Cc1[nH]c2ccccc2c1N=Nc1cc(C(=O)O)cc(C(=O)O)c1 | 1 | 1 | -9 | -1 | 6 | . | .
COc1ccc(OC)c(Nc2nc(NCCO)c3ccccc3n2)c1 | 18 | 15 | 88* | 94* | 0 | -9% | i
CCOC(=O)c1c(NC(=O)c2ccc(S(=O)(=O)N3CCOCC3)cc2)sc2c1CCN(C)C2 | 14 | -1 | 59* | 89* | -3 | -7% | i
COc1ccccc1CNC(=O)C[C@@H]1C[C@@H]2c3cc(NC(=O)CN(C)C)ccc3O[C@@H]2[C@H](CO)O1 | -1 | . | 19 | -1 | -1 | . | .
CC(=O)Nc1cc(-c2cccc(C(=O)NCCN(C)C)c2)cn2c(-c3ccc(C(C)=O)cc3)cnc12 | 5 | -5 | 71* | 101* | -88 | -18% | i
COc1ccc(-n2c(C)cc(C=O)c2C)cc1Cl | . | -3 | . | -3 | . | . | .

High-throughput results (PubChem)
